In PubChem BioAssay (Tox21):
Several values for one entry are separate records, joined by “and”; a condition that tells them apart may be missing. Equal entries are not always repeated. Results filed as inconclusive are left out. Some structures have more than one record in an assay (separate samples or runs), and their calls can disagree. Activity calls are given as the source filed them. Unless noted, calls follow the shape of the dose curve; as a rule, active = well fitted curve in the direction sought with a large enough effect in the repeat runs; inconclusive = weak or mixed curves; inactive = no such curve, though single readings can be large; an effect the other way counts as inactive or inconclusive.

Key:
[1] = qHTS assay to identify small molecule antagonists of the vitamin D receptor (VDR) signaling pathway - cell viability counter screen (AID 743225); also: nearly all actives have a fitted effect of over 50% in size; also: potency is read from the fitted curve at half-maximal effect
In short: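 Read-out: CellTiter-Glo luminescence measured 30 min after reagent addition at room temperature. Cells were VDR-bla HEK 293T exposed 16 h at 37C, 5% CO2, to compound with 3 nM final calcitriol agonist.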

[2] = qHTS assay to identify small molecule agonists of the endoplasmic reticulum stress response signaling pathway (AID 1159516; active = well fitted activation curve with a large enough effect in the signal ratio in the repeat runs, not every such curve was filed as active; the % refers to the signal ratio)
In short: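 Read-out is beta-lactamase cleavage of a FRET substrate (405 nm excitation; 460 and 530 nm emissions) in ESRE-bla HeLa cells after a 5 hr compound exposure at 37 C. Substrate incubation ran 2 hr at room temperature.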

[3] = qHTS assay to identify small molecule agonists of the endoplasmic reticulum stress response signaling pathway - cell viability counter screen (AID 1159517; calls by dose curve;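 also: HeLa cells carrying an ER stress response element beta-lactamase reporter; series mostly up to about 61 µM; nearly all actives have a fitted effect of over 50% in size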)
In short: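 HeLa cells carrying an ESRE-driven beta-lactamase reporter receive compound for 5 hr at 37 C. Cell viability is then gauged with CellTiter-Glo by luminescence, 30 min at room temperature.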

[4] = qHTS assay to identify small molecule antagonists of the retinoid-related orphan receptor gamma (ROR-gamma) signaling pathway - cell viability counter screen (AID 1159520); also: nearly all actives have a fitted effect of over 50% in size; also: potency is read from the fitted curve at half-maximal effect
In short: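 Cytotoxicity was read from cellular ATP (CellTiter-Glo luminescence) after 16 hr at 37 C with 1 uM doxycycline induction. The inducer was added 2 hr after compound transfer to Tet-on ROR gamma CHO cells.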

[5] = molecular target: Nuclear receptor ROR-gamma (Homo sapiens) (UniProt P51449); test: qHTS assay to identify small molecule antagonists of the retinoid-related orphan receptor gamma (ROR-gamma) signaling pathway (AID 1159521; also: nearly all actives have a fitted effect of over 50% in size; also: potency is read from the fitted curve at half-maximal effect)
In short: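 CHO Tet-on RORγ, RORE-luc reporter. Cpd 2 h pre-incubation, then dox hyclate 1 uM final, 16 h, 37 C/5% CO2. ONE-Glo luminescence; decrease = antagonist.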

[6] = qHTS assay to identify small molecule agonists of the AP-1 signaling pathway - cell viability counter screen (AID 1159525; calls by dose curve; also: nearly all actives have a fitted effect of over 55% in size; also: potency is read from the fitted curve at half-maximal effect)
In short: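 Luminescent ATP readout (Cell Titer Glo, 30 min RT), normalised to DMSO and tetra n-octyl ammonium bromide controls. Cells were ME-180 AP-1-bla in 0.5% dialyzed FBS Opti-MEM, with a 5 h, 37 °C compound exposure.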

[7] = qHTS assay to identify small molecule agonists of the AP-1 signaling pathway (AID 1159526; calls by dose curve)
[8] = molecular target: Retinoic acid receptor RXR-alpha (Homo sapiens) (UniProt P19793); test: qHTS assay to identify small molecule agonists of the RXR signaling pathway (AID 1159527; calls by dose curve; also: nearly all actives have a fitted effect of over 35% in size)
Chain of Retinoic acid receptor RXR-alpha (Homo sapiens) (P19793 whole entry, looked up): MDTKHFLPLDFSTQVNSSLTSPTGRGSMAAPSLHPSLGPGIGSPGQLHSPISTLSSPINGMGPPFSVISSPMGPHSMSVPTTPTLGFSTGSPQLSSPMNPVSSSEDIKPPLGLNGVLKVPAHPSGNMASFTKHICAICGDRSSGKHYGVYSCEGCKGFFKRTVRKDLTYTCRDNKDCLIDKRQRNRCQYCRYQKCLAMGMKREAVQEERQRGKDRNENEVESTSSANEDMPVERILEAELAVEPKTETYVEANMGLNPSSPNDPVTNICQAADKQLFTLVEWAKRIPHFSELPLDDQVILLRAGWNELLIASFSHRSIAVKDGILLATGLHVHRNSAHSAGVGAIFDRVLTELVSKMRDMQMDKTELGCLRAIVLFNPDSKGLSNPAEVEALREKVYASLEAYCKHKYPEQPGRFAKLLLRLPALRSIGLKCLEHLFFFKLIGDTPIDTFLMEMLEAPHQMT
In short: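 Read-out: beta-lactamase FRET ratio (405 nm excitation, 460 and 530 nm emission) after 2 hr substrate loading at room temperature. Cells were RXR-alpha-UAS-bla HEK 293T treated with compounds for 16 hr in 2% charcoal-stripped FBS medium.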

[9] = qHTS assay to identify small molecule agonists of the RXR signaling pathway - cell viability counter screen (AID 1159529); also: nearly all actives have a fitted effect of over 50% in size; also: potency is read from the fitted curve at half-maximal effect
In short: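 HEK 293T RXRa-bla cells, 2% CS-FBS; 5 h settle; cpd 16 h 37 C, 5% CO2; CellTiter-Glo 30 min RT, luminescence. Tetraoctyl ammonium bromide as positive control.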

[10] = qHTS assay to identify small molecule antagonists of the retinoid acid receptor (RAR) signaling pathway - cell viability counter screen (AID 1159551); also: nearly all actives have a fitted effect of over 35% in size
In short: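 Luminescent ATP quantitation (CellTiter-Glo) gave cell viability in C3RL4 cells exposed to test chemicals for 6 h at 37 C alongside 1 uM final retinol.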

[11] = qHTS assay to identify small molecule antagonists of the retinoic acid receptor (RAR) signaling pathway (AID 1159552; also: nearly all actives have a fitted effect of over 50% in size; also: potency is read from the fitted curve at half-maximal effect)
In short: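 Cells of the C3RL4 line were seeded, incubated overnight, then dosed with compounds in DMSO followed immediately by retinol (1 uM final). Six hours later luciferase detection reagent went in; signal was measured after 30 min at RT.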

[12] = qHTS assay to identify small molecule antagonists of the estrogen related receptor (ERR) signaling pathway from Tox21 library - cell viability counter screen (AID 1224834); also: nearly all actives have a fitted effect of over 30% in size; also: potency is read from the fitted curve at half-maximal effect
In short: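 Fluorescence from CellTiter-Fluor gives the viability read-out, taken 30 min after reagent addition. Before that, ERR cells seeded 6 h earlier were incubated with compounds for 17.5 h at 37 C.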

[13] = qHTS assay to identify small molecule agonists of the retinoic acid receptor (RAR) signaling pathway (AID 1159553); also: potency is read from the fitted curve at half-maximal effect
In short: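 Luminescence from a RARE-driven luciferase reporter in C3RL4 cells served as the read-out, measured after 30 min with detection reagent at room temperature. Compounds in DMSO were applied for 6 hr at 37 C following overnight seeding.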

[14] = qHTS assay to identify small molecule agonists of the NFkB signaling pathway - cell viability counter screen (AID 1159515; calls by dose curve; also: nearly all actives have a fitted effect of over 55% in size; also: potency is read from the fitted curve at half-maximal effect)
In short: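 Luminescence from CellTiter-Glo (30 min, room temperature) gives viability, measured in the same wells as the beta-lactamase reporter read. Cells were NFkB-bla ME-180, 2,000 per well, treated 5 hr with compounds.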

[15] = qHTS assay to identify small molecule antagonists of the estrogen related receptor (ERR) signaling pathway - cell viability counter screen (AID 1224818);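 also: series mostly up to about 46 µM; viability measured after 17.5 h of compound exposure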
In short: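 Multiplexed counter screen to separate cytotoxic compounds from true ERR modulators. ERR cells received DMSO-dissolved compounds after a 6 h pre-incubation, were exposed 17.5 h at 37 C, then assayed with CellTiter-Fluor fluorescence.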

[16] = qHTS assay to identify small molecule antagonists of the estrogen related receptor (ERR) signaling pathway (AID 1224819)
In short: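 Seed ERR cells 2,000/well; rest 6 h at 37 C/5% CO2; pin compounds in DMSO; incubate 18 h at 37 C; add One-Glo; wait 30 min at room temperature; measure luminescence.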

[17] = qHTS assay to identify small molecule agonists of the estrogen related receptor (ERR) signaling pathway (AID 1224820)
In short: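 Cells: ERR line from NTP, 2,000/well. Pre-incubation 6 h, 37 C/5% CO2. Compound (DMSO) pin transfer, 18 h 37 C. One-Glo, 30 min RT, luminescence.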

[18] = qHTS assay to identify small molecule agonists of the estrogen related receptor signaling pathway with the pleiotropic PPARgamma coactivator (PGC) (AID 1224823)
In short: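 Steps: plate PGC/ERR cells at 2,000 cells/well; incubate 6 h, 37 C/5% CO2; pin-transfer compounds (DMSO); incubate 18 h, 37 C; add One-Glo; 30 min RT; read luminescence.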

[19] = system: estrogen-related receptor alpha (ERRalpha) with PGC-1alpha coactivator, human; test: qHTS assay to identify small molecule antagonists of the estrogen related receptor signaling pathway with the pleiotropic PPARgamma coactivator (PGC) (AID 1224821; calls by dose curve)
In short: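 Luminescent read-out (One-Glo, 30 min at room temperature) following 18 h treatment of PGC/ERR cells at 37 C with compounds delivered in DMSO. Cells had settled 6 h at 37 C/5% CO2 before dosing.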

Measured: Potency

C/C=C(\C)C(=O)OCc1ccccc1
inactive: [1] | [2] | [3] | [4] | [5] | [6] | [7] | [8] | [9] | [10] | [11] | [12]

CCC(N)(CO)CO
inactive: [1] | [2] | [3] | [4] | [5] | [7] | [8] | [10] | [11] | [13]

C[n+]1ccn(Cc2ccccc2)c1
inactive: [1] | [2] | [3] | [4] | [5] | [6] | [7] | [8] | [9] | [10] | [11] | [13]

CCCCCCCCCCC=O
inactive: [2] | [3] | [4] | [5] | [6] | [7] | [8] | [9] | [10] | [11] | [13] | [12]

COc1ccc(CN2CCN(C(c3ccc(F)cc3)c3ccc(F)cc3)CC2)c(OC)c1OC
inactive: [10]
active: [1] 16.9 µM | [14] 15.1 µM | [5] 23.7 µM | [11] 26.6 µM

c1ccc(CSCc2ccccc2)cc1
inactive: [1] | [2] | [3] | [4] | [5] | [6] | [7] | [8] | [9] | [10] | [11] | [12]

S=c1[nH]c2ccccc2s1
active: [13] 8.63 µM
inactive: [14] | [9] | [10] | [11] | [15] | [16] | [17] | [18]

CCCC1O[C@@H]2C[C@H]3[C@@H]4CCC5=CC(=O)C=C[C@]5(C)[C@H]4[C@@H](O)C[C@]3(C)[C@]2(C(=O)CO)O1 (some centres undefined)
inactive: [2] | [3] | [4] | [6] | [9] | [10] | [13] | [15] | [17] | [19] | [18]
active: [5] 48.6 µM | [11] 48.6 µM

NC(=O)CC[C@@H]1NC(=O)[C@H](Cc2ccccc2)NC(=O)[C@H](Cc2ccc(O)cc2)NC(=O)CCSSC[C@@H](C(=O)N2CCC[C@H]2C(=O)N[C@@H](CCCN=C(N)N)C(=O)NCC(N)=O)NC(=O)[C@H](CC(N)=O)NC1=O
inactive: [1] | [2] | [3] | [4] | [5] | [7] | [8] | [10] | [13]

O=C1c2ccccc2Cc2ccccc21
inactive: [2] | [3] | [4] | [5] | [6] | [7] | [8] | [10] | [11]

CC(=O)OCC(C)OC(C)=O (centres undefined)
inactive: [1] | [2] | [3] | [4] | [5] | [6] | [7] | [8] | [10] | [11] | [12]

CNC(=O)c1ccccc1
inactive: [2] | [3] | [4] | [5] | [6] | [7] | [8] | [9] | [10] | [12]

COC(=O)C1=C(C)NC(C)=C(C(=O)OCC(C)C)C1c1ccccc1[N+](=O)[O-] (centres undefined)
49 µM (active) and inactive: [9]
active: [11] 48.6 µM | [12] 21.7 µM and 29.8 µM
inactive: [1] | [2] | [3] | [7] | [10] | [13]
43.3 µM (active) and inactive: [4]
24.5 µM (active) and inactive: [6]

O=c1cc(-c2ccc(O)cc2)oc2cc(O)cc(O)c12
active: [13] 1.56 µM | [12] 49.2 µM and 30.6 µM
inactive: [1] | [2] | [3] | [4] | [6] | [9] | [11]
